Screens deposited in PubChem by National Center for Advancing Translational Sciences (NCATS).
NPR1 antag: antagonists of human natriuretic peptide receptor Npr1; P16066; HEK293 hNpr1 GloSensor cGMP, ANP-stimulated luminescence; Potency, µM (top dose mostly 46.3 µM), usual class: inhibitors; actives 1.6% (n = 76,000); calls by dose curve; further: nearly all actives have a fitted effect of over 60% in size
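Compound pre-incubated 30 min at room temperature on GloSensor-loaded HEK293 cells stably carrying hNpr1 and the pGS-40F cGMP biosensor. Stimulation uses hNppA at 0.1 nM final; luminescence is taken at baseline and 20 min post-agonist.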
HEK cytotox: cytotoxic compounds in HEK 293 cells | HEK 293 viability, ATP luminescence (CellTiter-Glo), 48-72 h | Potency, µM (series often up to 115 µM), hits mostly inhibitors | actives 6.6% (n = 94,000) | AID 1345083; further: nearly all actives have a fitted effect of over 60% in size
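Luminescence from cellular ATP, measured with CellTiter-Glo, indicates HEK 293 viability. Cells plated at 250 cells/well are treated with compound for 48 or 72 hr at 37 degree Celsius before reagent addition.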
Luciferase inh: blocks purified firefly luciferase enzyme activity; Potency, µM (doses to about 115 µM), usual class: inhibitors; actives 2.5% (n = 76,000); P08659; AID 1347043; purified P. pyralis luciferase, luminescence, biochemical; further: nearly all actives have a fitted effect of over 65% in size
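Biochemical qHTS: compound (6-point titration) added to 10uM D-luciferin plus 10uM ATP in Tris acetate pH 7.5 buffer with Mg, Tween-20 and BSA, then purified enzyme at 10nM; light output imaged.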
NIH3T3 tox: kills NIH 3T3 cells; NIH 3T3 viability, CellTiter-Glo ATP luminescence, 48-72 h; Potency, µM (titrated, usually from 96.7 µM), most hits filed as inhibitors; actives 4.3% (n = 94,000); AID 1345082; further: nearly all actives have a fitted effect of over 55% in size
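Viability of NIH 3T3 cells after 48 or 72 hr compound treatment at 37 °C was assessed by CellTiter-Glo, with luminescence imaged following a 10 min room-temperature step.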
GPT2 inh: inhibitors of human GPT2 alanine aminotransferase; AID 1671188; Recombinant GPT2, coupled pyruvate oxidase/HRP Amplex Red fluorescence; Q8TD30; actives 0.25% (n = 100,000); Potency, µM (top dose mostly 57.7 µM), usual class: inhibitors; further: nearly all actives have a fitted effect of over 60% in size
Target sequence (Q8TD30 whole entry, looked up): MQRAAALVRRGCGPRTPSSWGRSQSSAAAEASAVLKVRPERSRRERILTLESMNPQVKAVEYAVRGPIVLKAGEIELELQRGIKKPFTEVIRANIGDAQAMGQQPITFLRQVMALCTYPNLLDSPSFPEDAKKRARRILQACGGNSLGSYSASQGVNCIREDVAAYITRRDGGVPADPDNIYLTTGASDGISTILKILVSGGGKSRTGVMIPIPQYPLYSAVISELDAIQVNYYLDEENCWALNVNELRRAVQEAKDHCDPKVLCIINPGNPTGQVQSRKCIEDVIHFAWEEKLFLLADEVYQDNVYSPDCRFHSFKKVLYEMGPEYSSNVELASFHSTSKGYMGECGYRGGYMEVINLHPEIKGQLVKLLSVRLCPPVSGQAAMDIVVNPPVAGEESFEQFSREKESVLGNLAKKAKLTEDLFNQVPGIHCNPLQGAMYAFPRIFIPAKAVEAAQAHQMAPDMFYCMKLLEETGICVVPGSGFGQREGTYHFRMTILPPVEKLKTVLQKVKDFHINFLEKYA
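GPT2 10ng/uL, a-KG 250uM, L-Ala 2mM, HEPES pH7.5 + 0.0001% Tween; 30 min RT. Then Amplex mix (PO/HRP/ThPP), 30 min RT dark, fluorescence. AOA 50uM used as positive control.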
A number is an active result; ! = not active in a repeat. A selection: hits, their analogues and other compounds. The true share with any hit is near 10%. Unless noted, the call rests on the fitted dose curve; in most records, active means well fitted curve in the direction sought with a large enough effect; inconclusive means small, poorly fitted or top-dose-only effect, or another doubt; inactive means no such curve, though single readings can be large; an effect the other way counts as inactive or inconclusive.

Results for COc1ccc(-c2cc(-c3ccc(OC)nc3)cn3cncc23)cc1 ?
NPR1 antag: inactive; HEK cytotox: 89µM; Luciferase inh: inactive; NIH3T3 tox: 40µM; GPT2 inh: inactive

How did COc1ccc2nc(C[C@@H]3C[C@@H](C(C)C)[C@H](CNC(=O)CC4(CC(=O)O)CCCC4)C=C3C)[nH]c2c1 do in these assays?
NPR1 antag: inactive; HEK cytotox: inactive; Luciferase inh: inactive; NIH3T3 tox: inactive; GPT2 inh: inactive

Results for COc1ncccc1-c1cc(-c2cccnc2)c2cncn2c1 ?
NPR1 antag: inactive; HEK cytotox: inconclusive; Luciferase inh: inactive; NIH3T3 tox: inconclusive; GPT2 inh: inactive

What do the screens show for `Cc1csc(Nc2ccc3c(n2)CN(CCOc2ccccc2)C(=O)CO3)n1`?
NPR1 antag: inactive; HEK cytotox: inconclusive; Luciferase inh: inactive; NIH3T3 tox: inconclusive; GPT2 inh: inconclusive

Results for Cc1ccc(-c2noc([C@@H]3C[C@H](NS(=O)(=O)c4ccc(Cl)cc4)CN3C)n2)cc1 ?
NPR1 antag: inconclusive; HEK cytotox: 79µM; Luciferase inh: 22µM; NIH3T3 tox: inconclusive; GPT2 inh: inactive

How did O=C(c1ccc2oc(-c3ccncc3)nc2c1)N1CCCCC1 do in these assays?
HEK cytotox: 40µM; NIH3T3 tox: inconclusive; GPT2 inh: inactive

Results for O=C(NCCc1ccc(F)cc1)C1CCCN(Cc2cccc(-c3cccs3)c2)C1 (stereo unspecified) ?
HEK cytotox: 28µM!; NIH3T3 tox: inconclusive

Results for O=C(NCc1ccccc1Cl)C1CCN(C(=O)c2ncn3c2COC(c2ccc(F)cc2)C3)CC1 (stereo unspecified) ?
NPR1 antag: inactive; HEK cytotox: inactive; Luciferase inh: inconclusive; NIH3T3 tox: inactive; GPT2 inh: inactive

How did COC(=O)N1CCC(N2C(=O)c3c(c(C)nn3-c3ccccc3)C2C(C)C)CC1 (stereo unspecified) do in these assays?
HEK cytotox: inconclusive; NIH3T3 tox: inactive

Results for Cc1cccc(-c2cccc(CN3CCC(NC(=O)Cc4cccc(Cl)c4)CC3)c2)c1 ?
HEK cytotox: 20µM; NIH3T3 tox: 14.1µM; GPT2 inh: inactive

What do the screens show for `O=C(CC1=C2CCCCC2N(Cc2ccccc2)C1=O)N1CCc2ccccc2C1` (stereo unspecified)?
NPR1 antag: inactive; HEK cytotox: 50.1µM; Luciferase inh: inactive; NIH3T3 tox: inconclusive; GPT2 inh: inactive

What do the screens show for `COc1ccc(-c2cc(C(=O)NCc3ccc(F)cc3)c3cnn(C)c3n2)cc1`?
HEK cytotox: inconclusive; NIH3T3 tox: inconclusive; GPT2 inh: inactive

How did O=c1[nH]c(C2CCCN(Cc3ccc(-c4cc(F)cc(F)c4)cc3)C2)nc2ccc(F)cc12 (stereo unspecified) do in these assays?
NPR1 antag: inactive; HEK cytotox: 45µM!; Luciferase inh: inactive; NIH3T3 tox: inconclusive; GPT2 inh: inactive

Results for CC(C)CC(=O)Nc1ccc([C@H]2OCC(=O)N(Cc3nccn3C)[C@@H]2CO)cc1 ?
NPR1 antag: inactive; HEK cytotox: inactive; Luciferase inh: inactive; NIH3T3 tox: inactive; GPT2 inh: inactive

What do the screens show for `Cc1ccc(NC(=O)c2nc3sccn3c2-c2ccc(C(F)(F)F)cc2)cc1`?
HEK cytotox: inconclusive; NIH3T3 tox: inconclusive; GPT2 inh: inactive

What do the screens show for `O=C(NCc1ccc(Cl)cc1)c1nc2sccn2c1-c1ccncc1`?
HEK cytotox: inconclusive; NIH3T3 tox: inconclusive; GPT2 inh: inactive

Results for CCN(C)C(C)C(=O)N1CCc2onc(-c3ccc(C(F)(F)F)cc3)c2C1 (stereo unspecified) ?
NPR1 antag: inactive; HEK cytotox: inconclusive; Luciferase inh: inactive; NIH3T3 tox: inconclusive; GPT2 inh: inactive

Results for CCC(NCc1c(C(=O)N2CCCCCC2)nc2cc(C)ccn12)c1ccc(C)cc1 (stereo unspecified) ?
NPR1 antag: inactive; HEK cytotox: 18µM; Luciferase inh: inactive; NIH3T3 tox: 45µM; GPT2 inh: inactive

How did CCNC(=O)CCc1c(C)nn(-c2ccc(F)cc2)c1Oc1ccccc1F do in these assays?
NPR1 antag: inactive; HEK cytotox: inconclusive; Luciferase inh: inactive; NIH3T3 tox: inconclusive; GPT2 inh: inactive
